Assay outcomes as filed in PubChem BioAssay.
DT40 TDP1 CPT = growth inhibition of DT40 Tdp1-/-;hTDP1 cells with camptothecin (screen for TDP1 inhibitors); chicken DT40 Tdp1-/-;hTDP1 cells + 20 nM CPT, ATP luminescence, 48 h; Potency, µM (series often up to 46.2 µM), for inactives: top-dose activity change, negative = growth inhibition, hits mostly inhibitors; 420,000 compounds, 12% hits; also: potency is read from the fitted curve at half-maximal effect; nearly all actives have a fitted effect of over 55% in size
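Cell growth measured by CellTiter-Glo luminescence after a minimum 48 h, 37 C compound exposure with 20 nM CPT in Tdp1-knockout DT40 cells stably expressing hTDP1, seeded 400/well; qHTS titration format.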
ELG1 DNA repair = inhibitors of ELG1-dependent DNA repair in HEK293T cells. 330,000 compounds, 2.3% hits. AID 504467. Potency, µM (series often up to 46.1 µM), for the others: top-dose activity change, negative = inhibition, most hits filed as inhibitors. HEK293T ELG1-luciferase reporter, luminescence, 16 h; DNA damage induced by 5-fluorouridine; also: potency is read from the fitted curve at half-maximal effect; nearly all actives have a fitted effect of over 55% in size
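HEK293T cells expressing luciferase-tagged ELG1 (2,000/well) received 5-Fluorouridine plus compound or DMSO for 16 hr at 37 °C. Luciferase was read by ONE-Glo luminescence after 30 min at room temperature.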
TDP1 cell noCPT = qHTS for Inhibitors of human tyrosyl-DNA phosphodiesterase 1 (TDP1): qHTS in cells in absence of CPT; DT40 Tdp1-/- hTDP1 cells, no CPT, ATP luminescence, 48 h; Potency, µM (top dose mostly 46.2 µM), without a hit: at the highest dose activity change, negative = growth inhibition, hits mostly inhibitors; 420,000 compounds, 15% hits; AID 686978, 2013; also: potency is read from the fitted curve at half-maximal effect; nearly all actives have a fitted effect of over 55% in size
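Growth kinetics read by CellTiter-Glo luminescence after ≥48 hr at 37 °C. Cells: DT40 Tdp1-/- stably carrying human TDP1, 400 per well, compound exposure in the absence of CPT (DMSO vehicle).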
Giardia kill = Giardia lamblia killing; 340,000 compounds, 0.15% hits; activity change, % at 7.66 µM, hits read low; Giardia lamblia trophozoite viability; AID 540267; in the data active = activity change below about -80%; inconclusive = between about -30% and that limit;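 also: parasites exposed to compound for two days anaerobically before the ATP read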
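Giardia lamblia trophozoites (100 cells/well) were incubated with compounds for 48 h at 37 deg C under anaerobic conditions. Viability was read as ATP content by one-step luminescence after 15-30 min at room temperature.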
IL1B secr inh = inhibitors of inflammasome signaling (IL-1 beta secretion) | THP-1 LPS/ATP IL-1B secretion, AlphaLISA, 16 h; active compounds read low | activity change, % at 57.5 µM | 360,000 compounds, 4.7% hits | AID 743279; in the data active = activity change below about -50%; inconclusive = mostly about -30% to -49%
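Secreted IL-1B measured by AlphaLISA bead assay after 16 h compound exposure of THP-1 cells; compounds (final up to 57.5 uM) added 1 h before LPS (250 ng/mL) and ATP (1.25 mM) stimulation; lower signal means less secretion.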
TDP1 inh = TDP1 (human) enzyme inhibition | Q9NUW8 | recombinant TDP1, AlphaScreen DNA substrate cleavage | Potency, µM (titrated, usually from 130 µM), for the others: at the top dose activity change, negative = inhibition, usual class: inhibitors | 350,000 compounds, 0.28% hits | AID 485290; also: potency is read from the fitted curve at half-maximal effect; nearly all actives have a fitted effect of over 40% in size
Target sequence (Q9NUW8 whole entry, looked up): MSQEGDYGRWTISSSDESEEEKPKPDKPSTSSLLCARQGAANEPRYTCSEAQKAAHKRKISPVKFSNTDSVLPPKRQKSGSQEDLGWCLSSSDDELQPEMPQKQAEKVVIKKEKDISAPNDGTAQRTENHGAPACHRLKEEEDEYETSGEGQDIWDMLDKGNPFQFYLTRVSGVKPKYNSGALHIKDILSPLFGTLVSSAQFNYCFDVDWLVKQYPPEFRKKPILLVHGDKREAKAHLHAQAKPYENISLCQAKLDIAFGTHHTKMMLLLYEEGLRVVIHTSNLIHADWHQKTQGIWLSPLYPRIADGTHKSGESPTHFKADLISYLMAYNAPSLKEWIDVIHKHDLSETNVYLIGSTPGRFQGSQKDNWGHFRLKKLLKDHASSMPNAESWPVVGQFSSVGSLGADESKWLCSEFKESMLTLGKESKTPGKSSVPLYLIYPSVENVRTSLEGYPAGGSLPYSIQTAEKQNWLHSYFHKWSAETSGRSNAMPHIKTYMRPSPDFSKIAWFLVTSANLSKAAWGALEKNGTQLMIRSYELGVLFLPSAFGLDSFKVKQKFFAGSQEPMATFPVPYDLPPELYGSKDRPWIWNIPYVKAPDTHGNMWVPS
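AlphaScreen read-out: signal falls as enzyme removes the 3' tyrosine-FITC from a 5'-biotinylated DNA oligo (15 nM, 5 min, RT). Enzyme was E. coli-made recombinant Tdp1 at 1 nM, exposed to compound for 15 min beforehand; beads 10 ug/ml, 10 min.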
* hit, by the source's call; ? = inconclusive; nt = no result given; [ ] = remark or other dose. Sampled rows, rich in hits. Any-hit rate of the full collection: about 19%. Unless noted, calls follow the shape of the dose curve; as a rule, active = well fitted curve in the direction sought with a large enough effect; inconclusive = small, poorly fitted or top-dose-only effect, or another doubt; inactive = no such curve, though single readings can be large; an effect the other way counts as inactive or inconclusive. % is scaled to controls: 0 for no effect and ±100 for the full control effect.

SMILES	DT40 TDP1 CPT	ELG1 DNA repair	TDP1 cell noCPT	Giardia kill	IL1B secr inh	TDP1 inh
COCCN=C1NN=C(c2cc(C)n(CC3CCCO3)c2C)CS1 (centres undefined)	?	5.6%	?	-14.6	-8.5	0.0%
COC(=O)c1sc(SC)nc1N	2.0%	26.0%	4.7%	?	21.1	3.9%
N/C(=N\OC(=O)c1ccc(=O)n(Cc2ccc(Cl)cc2)c1)c1ccccn1	20.6µM*	13.1%	?	6.1	-13.5	-2.9%
COCCn1c(SCC(=O)N(C)c2c(N)n(Cc3ccccc3)c(=O)[nH]c2=O)nnc1-c1cccc(C)c1	9.9%	14.4%	5.1%	2.8	22.1	nt
CCN(CC)c1ccc(/C=C/c2nccc3ccccc23)cc1	?	nt	12.6µM*	nt	nt	nt
COc1ccc(C2Nc3ccccc3C(=O)N2Cc2ccccc2)cc1COc1ccc(Cl)cc1 (centres undefined)	nt	nt	nt	nt	nt	-0.7%
Cc1nnc(SCC(=O)Nc2ccccc2F)n1-c1ccc(F)cc1	6.6%	8.0%	6.0%	-21.8	4.5	nt
CCOC(=O)C1CCCN(C(=O)c2ccc3nc(-c4cccc(OC)c4)oc3c2)C1 (centres undefined)	3.26µM*	?	2.91µM*	-7.8	4.0	2.7%
c1ccc(CNCc2nnc(-c3cc4ccccc4[nH]3)s2)cc1	nt	nt	nt	nt	nt	-0.5%
CCOc1ccc(/C=N/NC(=S)Nc2c(C)cccc2C)cc1	20.6µM*	18.4µM*	20.6µM*	-3.8	-24.1	5.6%
CCCCn1nnnc1C(c1cc2ccccc2o1)N1CCOCC1 (centres undefined)	2.4%	nt	-21.3%	nt	-7.1	nt
C[C@@H]1CNC(=O)c2c(C(=O)NCC(=O)OC(C)(C)C)ncn21	3.1%	nt	-28.3%	nt	-2.7	nt
O=C(CC(c1ccccc1)c1ccco1)Nc1nccs1 (centres undefined)	25.9µM*	1.6%	14.6µM*	-6.4	6.7	-2.6%
COc1ccc(-c2nc(CNS(=O)(=O)c3ccc(F)cc3)cs2)cc1	?	nt	18.4µM*	nt	nt	-2.5%
CCOC(=O)Cc1cc(=O)n2[nH]cc(-c3cccc(Br)c3)c2n1	?	?	23.1µM*	-15.8	8.9	8.5%
OC(COc1ccccc1)CN1CCCCCC1 (centres undefined)	11.0%	12.3%	-11.8%	29.4	11.9	8.9%
COc1cccc(S(=O)(=O)Nc2ccc(C(=O)Nc3ccncc3)cc2)c1	13µM*	?	?	-2.3	11.8	2.6%
COc1cccc(-c2cnc3c(NC=O)cc(-c4ccc(N5CCN(C)CC5)cc4)cn23)c1	16.4µM*	nt	?	nt	74.9	nt
N/C(=N\OC(=O)CCCc1ccccc1)c1cccc([N+](=O)[O-])c1	-0.6%	-7.0%	-19.5%	-17.0	14.9	5.9%
COc1ccccc1NC(=O)c1cc(C(=O)Nc2ccccc2OC)n(C)n1	?	nt	?	0.0	-13.7	nt
COc1ccc(CN(C)C(=O)CNC(=O)Cc2cccc3ccccc23)c(OC)c1OC	?	18.5%	-26.6%	-15.1	-1.2	0.5%
O=C(CS(=O)(=O)c1cccc2nsnc12)Nc1ccccc1	6.3%	nt	-3.9%	nt	nt	7.7%
CCN1CCN(Cc2ccc(NC(=O)c3ccc(C)c(/C=C/c4cnc(Nc5cc(N6CCNCC6)nc(C)n5)cn4)c3)cc2C(F)(F)F)CC1	3.26µM*	3.9%	14.6µM*	2.6	-99.8*	nt
Cc1nc([N+](=O)[O-])cn1CC(=O)c1ccc2c(c1)OCCO2	-14.7%	nt	-6.8%	nt	nt	nt
